Experimental data reported in ChEMBL document CHEMBL1961873, “Compounds: GSK PKIS; Assays: Nanosyn kinase panel” (2012).

Assays:
[1] = target: T1, Tyrosine-protein kinase receptor TYRO3 (Homo sapiens) (UniProt Q06418); conditions: at 1 µM
T1 sequence (whole entry): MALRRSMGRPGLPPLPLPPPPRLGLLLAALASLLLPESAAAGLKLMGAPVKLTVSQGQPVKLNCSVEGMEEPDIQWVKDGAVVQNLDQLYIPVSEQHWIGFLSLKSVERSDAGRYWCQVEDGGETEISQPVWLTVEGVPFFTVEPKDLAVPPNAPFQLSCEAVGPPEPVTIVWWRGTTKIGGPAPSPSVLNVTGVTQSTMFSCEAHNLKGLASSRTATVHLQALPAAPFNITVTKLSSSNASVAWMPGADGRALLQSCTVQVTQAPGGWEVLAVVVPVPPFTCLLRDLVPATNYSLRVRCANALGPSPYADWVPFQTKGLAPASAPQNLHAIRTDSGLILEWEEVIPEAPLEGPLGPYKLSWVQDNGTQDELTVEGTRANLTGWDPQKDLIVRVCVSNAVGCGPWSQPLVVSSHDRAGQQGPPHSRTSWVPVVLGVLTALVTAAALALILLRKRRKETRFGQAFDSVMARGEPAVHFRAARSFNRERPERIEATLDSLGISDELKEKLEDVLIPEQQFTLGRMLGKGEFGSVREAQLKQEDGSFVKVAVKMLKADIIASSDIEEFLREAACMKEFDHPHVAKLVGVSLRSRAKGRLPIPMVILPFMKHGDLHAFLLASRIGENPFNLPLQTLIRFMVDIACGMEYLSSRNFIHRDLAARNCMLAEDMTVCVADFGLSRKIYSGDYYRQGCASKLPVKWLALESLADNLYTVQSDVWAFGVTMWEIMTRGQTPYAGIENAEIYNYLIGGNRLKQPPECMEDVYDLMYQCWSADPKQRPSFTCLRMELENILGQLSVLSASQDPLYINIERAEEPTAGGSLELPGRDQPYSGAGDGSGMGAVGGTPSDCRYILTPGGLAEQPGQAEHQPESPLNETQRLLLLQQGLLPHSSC

[2] = target: Tyrosine-protein kinase Yes (Homo sapiens) (UniProt P07947); conditions: at 0.1 µM
Sequence of Tyrosine-protein kinase Yes (Homo sapiens) (P07947 2-543 limits assumed): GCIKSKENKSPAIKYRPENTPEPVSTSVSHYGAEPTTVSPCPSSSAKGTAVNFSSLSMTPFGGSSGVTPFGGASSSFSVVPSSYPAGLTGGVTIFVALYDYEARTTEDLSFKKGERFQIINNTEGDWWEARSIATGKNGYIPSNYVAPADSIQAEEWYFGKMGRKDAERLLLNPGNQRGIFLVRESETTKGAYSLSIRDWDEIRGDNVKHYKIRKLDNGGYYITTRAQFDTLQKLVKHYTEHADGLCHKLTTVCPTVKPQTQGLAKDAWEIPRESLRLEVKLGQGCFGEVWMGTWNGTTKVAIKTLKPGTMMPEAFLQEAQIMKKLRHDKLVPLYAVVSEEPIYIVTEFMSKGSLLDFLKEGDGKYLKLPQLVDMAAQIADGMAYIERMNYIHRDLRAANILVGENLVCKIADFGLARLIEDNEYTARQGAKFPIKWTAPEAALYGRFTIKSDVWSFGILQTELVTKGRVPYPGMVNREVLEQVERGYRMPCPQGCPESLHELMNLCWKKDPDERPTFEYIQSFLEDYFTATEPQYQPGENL

[3] = target: Tyrosine-protein kinase Yes (Homo sapiens) (UniProt P07947); conditions: at 1 µM
[4] = target: T2, Tyrosine-protein kinase ZAP-70 (Homo sapiens) (UniProt P43403); conditions: at 0.1 µM
T2 sequence (whole entry): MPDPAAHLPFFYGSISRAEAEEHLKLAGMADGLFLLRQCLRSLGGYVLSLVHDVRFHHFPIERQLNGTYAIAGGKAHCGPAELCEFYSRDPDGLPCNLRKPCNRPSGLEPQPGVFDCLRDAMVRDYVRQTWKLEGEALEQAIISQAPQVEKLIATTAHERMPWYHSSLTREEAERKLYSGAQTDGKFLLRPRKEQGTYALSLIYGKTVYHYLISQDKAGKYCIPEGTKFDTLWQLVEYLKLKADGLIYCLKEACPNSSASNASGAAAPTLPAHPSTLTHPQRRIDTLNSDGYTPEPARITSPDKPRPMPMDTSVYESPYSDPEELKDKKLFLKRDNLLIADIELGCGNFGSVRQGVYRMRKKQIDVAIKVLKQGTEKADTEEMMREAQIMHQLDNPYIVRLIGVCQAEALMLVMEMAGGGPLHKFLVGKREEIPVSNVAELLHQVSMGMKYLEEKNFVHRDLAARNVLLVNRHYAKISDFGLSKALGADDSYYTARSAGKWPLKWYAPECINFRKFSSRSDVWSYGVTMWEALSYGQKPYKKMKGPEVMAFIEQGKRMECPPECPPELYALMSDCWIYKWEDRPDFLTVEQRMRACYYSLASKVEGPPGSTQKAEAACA

[5] = target: T2, Tyrosine-protein kinase ZAP-70 (Homo sapiens); conditions: at 1 µM
[6] = target: Serine/threonine-protein kinase B-raf (Homo sapiens) (UniProt P15056); conditions: at 0.1 µM
Sequence of Serine/threonine-protein kinase B-raf (Homo sapiens) (P15056 whole entry): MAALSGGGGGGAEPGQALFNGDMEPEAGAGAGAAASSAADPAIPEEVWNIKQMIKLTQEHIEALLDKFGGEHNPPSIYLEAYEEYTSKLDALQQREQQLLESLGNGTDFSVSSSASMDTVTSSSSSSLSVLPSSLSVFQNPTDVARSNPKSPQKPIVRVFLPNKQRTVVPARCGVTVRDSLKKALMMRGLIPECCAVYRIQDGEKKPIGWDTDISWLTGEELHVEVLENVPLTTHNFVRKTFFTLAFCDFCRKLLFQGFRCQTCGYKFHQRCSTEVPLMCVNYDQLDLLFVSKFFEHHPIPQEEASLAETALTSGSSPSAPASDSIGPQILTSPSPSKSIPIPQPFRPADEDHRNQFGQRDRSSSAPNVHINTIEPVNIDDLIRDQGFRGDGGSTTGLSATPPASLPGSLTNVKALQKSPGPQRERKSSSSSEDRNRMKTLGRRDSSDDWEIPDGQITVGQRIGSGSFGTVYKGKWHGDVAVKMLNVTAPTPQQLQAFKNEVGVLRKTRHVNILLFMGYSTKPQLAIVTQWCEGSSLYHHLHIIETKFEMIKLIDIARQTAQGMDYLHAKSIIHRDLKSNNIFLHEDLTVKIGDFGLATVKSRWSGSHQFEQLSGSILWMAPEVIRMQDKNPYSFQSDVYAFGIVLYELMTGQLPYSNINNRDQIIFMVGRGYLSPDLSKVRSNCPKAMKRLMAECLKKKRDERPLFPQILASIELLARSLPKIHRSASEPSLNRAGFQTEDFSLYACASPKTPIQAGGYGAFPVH

[7] = target: Serine/threonine-protein kinase B-raf (Homo sapiens) (UniProt P15056); conditions: at 1 µM
[8] = system: Serine/threonine-protein kinase B-raf (Homo sapiens), P15056 [V600E]; conditions: at 0.1 µM
Sequence of Serine/threonine-protein kinase B-raf (Homo sapiens), P15056 [V600E] (P15056 whole entry V600E): as the sequence (P15056 whole entry) above, with V600E counted along it

[9] = system: Serine/threonine-protein kinase B-raf (Homo sapiens), P15056 [V600E]; conditions: at 1 µM
[10] = target: RAF proto-oncogene serine/threonine-protein kinase (Homo sapiens) (UniProt P04049); conditions: at 0.1 µM
Sequence of RAF proto-oncogene serine/threonine-protein kinase (Homo sapiens) (P04049 whole entry): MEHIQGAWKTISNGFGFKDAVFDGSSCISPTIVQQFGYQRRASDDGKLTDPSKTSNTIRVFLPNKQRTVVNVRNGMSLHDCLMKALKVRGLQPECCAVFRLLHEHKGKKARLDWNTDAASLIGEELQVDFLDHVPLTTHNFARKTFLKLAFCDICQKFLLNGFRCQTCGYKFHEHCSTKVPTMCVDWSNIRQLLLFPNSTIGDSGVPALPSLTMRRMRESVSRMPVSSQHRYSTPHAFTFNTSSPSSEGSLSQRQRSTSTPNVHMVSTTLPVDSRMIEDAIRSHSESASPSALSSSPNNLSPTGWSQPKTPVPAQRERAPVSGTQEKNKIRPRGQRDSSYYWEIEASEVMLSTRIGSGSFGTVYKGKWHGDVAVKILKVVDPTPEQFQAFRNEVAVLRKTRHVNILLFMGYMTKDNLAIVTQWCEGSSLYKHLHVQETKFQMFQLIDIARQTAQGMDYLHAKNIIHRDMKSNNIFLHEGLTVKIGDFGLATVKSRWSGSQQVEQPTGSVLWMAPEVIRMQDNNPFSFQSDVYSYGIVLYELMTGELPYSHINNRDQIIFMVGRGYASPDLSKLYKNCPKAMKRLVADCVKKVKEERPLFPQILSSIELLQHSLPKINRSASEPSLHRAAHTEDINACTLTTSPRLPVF

[11] = target: RAF proto-oncogene serine/threonine-protein kinase (Homo sapiens) (UniProt P04049); conditions: at 1 µM
[12] = target: T3, Interleukin-1 receptor-associated kinase 4 (Homo sapiens) (UniProt Q9NWZ3); conditions: at 0.1 µM
T3 sequence (whole entry): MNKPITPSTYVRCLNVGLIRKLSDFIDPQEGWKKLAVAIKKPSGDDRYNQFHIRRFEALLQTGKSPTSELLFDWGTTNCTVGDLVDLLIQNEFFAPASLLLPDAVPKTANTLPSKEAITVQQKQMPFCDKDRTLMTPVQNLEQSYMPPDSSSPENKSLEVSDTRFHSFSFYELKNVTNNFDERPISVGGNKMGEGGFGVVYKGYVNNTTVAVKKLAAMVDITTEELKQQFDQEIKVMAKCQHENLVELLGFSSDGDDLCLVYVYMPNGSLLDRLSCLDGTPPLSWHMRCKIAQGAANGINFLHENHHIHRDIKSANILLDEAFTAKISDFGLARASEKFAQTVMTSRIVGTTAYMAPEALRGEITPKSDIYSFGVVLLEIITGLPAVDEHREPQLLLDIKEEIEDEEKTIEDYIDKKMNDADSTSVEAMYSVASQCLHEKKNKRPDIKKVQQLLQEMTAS

[13] = target: T3, Interleukin-1 receptor-associated kinase 4 (Homo sapiens); conditions: at 1 µM
[14] = target: Leucine-rich repeat serine/threonine-protein kinase 2 (Homo sapiens) (UniProt Q5S007); conditions: at 0.1 µM
Sequence of Leucine-rich repeat serine/threonine-protein kinase 2 (Homo sapiens) (Q5S007 whole entry): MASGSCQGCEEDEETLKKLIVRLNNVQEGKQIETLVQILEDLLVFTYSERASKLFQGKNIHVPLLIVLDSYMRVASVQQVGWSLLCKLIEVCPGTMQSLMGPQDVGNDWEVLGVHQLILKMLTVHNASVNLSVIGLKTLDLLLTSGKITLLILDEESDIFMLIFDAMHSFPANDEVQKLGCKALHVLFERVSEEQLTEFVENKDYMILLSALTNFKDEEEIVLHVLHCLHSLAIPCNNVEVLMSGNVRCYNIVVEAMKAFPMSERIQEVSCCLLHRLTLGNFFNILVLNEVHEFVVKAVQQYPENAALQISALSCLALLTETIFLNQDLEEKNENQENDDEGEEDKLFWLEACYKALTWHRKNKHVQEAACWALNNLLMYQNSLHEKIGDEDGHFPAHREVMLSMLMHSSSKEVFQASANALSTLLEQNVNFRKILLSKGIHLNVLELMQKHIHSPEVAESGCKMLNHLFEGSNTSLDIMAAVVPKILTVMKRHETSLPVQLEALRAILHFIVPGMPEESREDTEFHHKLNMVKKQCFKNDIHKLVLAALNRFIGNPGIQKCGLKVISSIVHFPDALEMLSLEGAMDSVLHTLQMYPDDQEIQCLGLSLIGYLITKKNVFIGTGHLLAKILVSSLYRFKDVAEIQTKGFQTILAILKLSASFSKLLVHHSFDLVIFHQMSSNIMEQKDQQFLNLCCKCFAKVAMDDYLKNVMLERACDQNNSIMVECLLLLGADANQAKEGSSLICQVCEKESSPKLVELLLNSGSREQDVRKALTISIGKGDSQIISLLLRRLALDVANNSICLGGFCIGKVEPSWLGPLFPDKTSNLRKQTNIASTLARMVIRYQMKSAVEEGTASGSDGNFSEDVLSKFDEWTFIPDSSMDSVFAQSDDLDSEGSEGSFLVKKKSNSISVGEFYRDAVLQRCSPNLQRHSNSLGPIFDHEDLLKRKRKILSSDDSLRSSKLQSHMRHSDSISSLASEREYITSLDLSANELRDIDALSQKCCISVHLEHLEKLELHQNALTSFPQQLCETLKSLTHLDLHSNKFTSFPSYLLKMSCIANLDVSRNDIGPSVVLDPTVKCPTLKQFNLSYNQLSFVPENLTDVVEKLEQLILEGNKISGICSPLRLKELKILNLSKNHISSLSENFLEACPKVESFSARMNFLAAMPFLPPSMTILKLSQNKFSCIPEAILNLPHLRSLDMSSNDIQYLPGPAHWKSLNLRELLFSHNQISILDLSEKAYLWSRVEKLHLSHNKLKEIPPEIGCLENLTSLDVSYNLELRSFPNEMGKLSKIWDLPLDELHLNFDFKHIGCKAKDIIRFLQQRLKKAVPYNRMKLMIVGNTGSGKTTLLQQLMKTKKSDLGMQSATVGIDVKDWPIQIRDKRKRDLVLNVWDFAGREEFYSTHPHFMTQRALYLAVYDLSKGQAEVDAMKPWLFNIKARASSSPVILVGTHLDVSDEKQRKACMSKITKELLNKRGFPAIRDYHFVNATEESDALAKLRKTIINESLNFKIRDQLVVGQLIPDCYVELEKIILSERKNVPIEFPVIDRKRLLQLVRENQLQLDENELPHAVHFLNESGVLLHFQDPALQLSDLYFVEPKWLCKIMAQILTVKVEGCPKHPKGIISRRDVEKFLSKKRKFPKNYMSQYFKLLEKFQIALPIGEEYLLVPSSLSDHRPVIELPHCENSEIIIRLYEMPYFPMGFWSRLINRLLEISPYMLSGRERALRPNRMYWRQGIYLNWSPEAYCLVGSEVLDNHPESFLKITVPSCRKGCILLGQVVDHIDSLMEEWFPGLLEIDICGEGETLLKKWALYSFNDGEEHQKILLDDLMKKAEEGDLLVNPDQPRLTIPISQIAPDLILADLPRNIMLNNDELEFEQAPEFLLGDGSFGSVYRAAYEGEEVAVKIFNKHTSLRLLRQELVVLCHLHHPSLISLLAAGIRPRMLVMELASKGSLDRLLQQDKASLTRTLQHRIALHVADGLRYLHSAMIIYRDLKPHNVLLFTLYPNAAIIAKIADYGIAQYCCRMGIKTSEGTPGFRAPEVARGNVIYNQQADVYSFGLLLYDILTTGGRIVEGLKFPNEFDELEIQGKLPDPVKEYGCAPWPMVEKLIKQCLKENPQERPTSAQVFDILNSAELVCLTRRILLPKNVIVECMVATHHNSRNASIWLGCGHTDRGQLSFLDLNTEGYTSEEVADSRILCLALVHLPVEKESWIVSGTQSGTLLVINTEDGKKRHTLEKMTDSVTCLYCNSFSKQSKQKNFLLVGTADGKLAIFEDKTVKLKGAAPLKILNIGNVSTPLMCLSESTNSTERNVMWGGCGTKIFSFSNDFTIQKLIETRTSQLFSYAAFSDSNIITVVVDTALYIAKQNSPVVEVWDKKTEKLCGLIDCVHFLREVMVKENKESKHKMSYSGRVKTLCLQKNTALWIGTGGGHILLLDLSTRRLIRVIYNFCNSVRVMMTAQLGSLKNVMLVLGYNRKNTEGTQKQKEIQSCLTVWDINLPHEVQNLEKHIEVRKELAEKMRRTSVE

[15] = target: Leucine-rich repeat serine/threonine-protein kinase 2 (Homo sapiens) (UniProt Q5S007); conditions: at 1 µM
[16] = system: Leucine-rich repeat serine/threonine-protein kinase 2 (Homo sapiens), Q5S007 [G2019S]; conditions: at 0.1 µM
Sequence of Leucine-rich repeat serine/threonine-protein kinase 2 (Homo sapiens), Q5S007 [G2019S] (Q5S007 whole entry G2019S): as the sequence (Q5S007 whole entry) above, with G2019S counted along it

[17] = system: Leucine-rich repeat serine/threonine-protein kinase 2 (Homo sapiens), Q5S007 [G2019S]; conditions: at 1 µM

Row | SMILES | inhibition [1] [%] | inhibition [2] [%] | inhibition [3] [%] | inhibition [4] [%] | inhibition [5] [%] | inhibition [6] [%] | inhibition [7] [%] | inhibition [8] [%] | inhibition [9] [%] | inhibition [10] [%] | inhibition [11] [%] | inhibition [12] [%] | inhibition [13] [%] | inhibition [14] [%] | inhibition [15] [%] | inhibition [16] [%] | inhibition [17] [%]
1 | Cc1ccc(NC(=O)c2ccnc(N3CCCC3)c2)cc1-c1ccc(C(=O)NCC2CC2)cc1 | 1.97 | 2.17 | 3.08 | -2.27 | 0.03 | 8.24 | 14.7 | 7.57 | 15 | 4.02 | -6.49 | -0.18 | 2.34 | 1.63 | 6.13 | 4.42 | 7.81
2 | Cc1ccc(C(=O)NC2CCCCC2)cc1-c1ccc(C(=O)NCC2CC2)cc1 | -0.08 | 1.31 | 1.09 | 2.48 | 6.15 | 3.92 | 3.21 | 3.15 | 3.03 | 4.27 | 0.13 | -1.27 | 1.67 | 6.21 | 6.84 | 3.47 | 3.31
3 | CS(=O)(=O)CCNCc1ccc(-c2ccc3ncnc(Nc4ccc(OCc5cccc(F)c5)c(C(F)(F)F)c4)c3c2)o1 | 3.6 | 0.9 | 5.19 | -4.38 | -2.61 | 6.3 | 6.29 | 7.33 | 6.22 | 2.93 | 12.1 | 4.38 | 1.89 | 0.82 | 1.68 | 3.39 | 2.93
4 | CC1=C(C(=O)Nc2ccc3[nH]ncc3c2)C(c2ccc3ccccc3c2)CC(=O)N1 (stereo not given) | 6.2 | 16.6 | 62.9 | 3.08 | 2.98 | 8.21 | 43.5 | 8.51 | 45.2 | 1.05 | 1.65 | 3.06 | 0.83 | 4.73 | 10.1 | 6.31 | 25
5 | CCn1c(-c2nonc2N)nc2cncc(C(=O)N3CC[C@H](N)C3)c21 | 6.78 | 1.84 | 5.96 | -1.89 | -1.69 | 6.39 | 7.03 | 7.1 | 6.82 | 12.6 | 3.85 | 2.88 | 2.25 | 4.57 | 14.5 | 7.16 | 29.5
6 | COc1cccc(-n2ncc3c(N/N=C/c4cccc(F)c4)ncnc32)c1 | 8.11 | 6.17 | 31 | -0.37 | -0.02 | 4.04 | 5.91 | 3.95 | 5.71 | 0.69 | -6.84 | 3.28 | 1.56 | -3.46 | -0.49 | 0.79 | 2.23
7 | Nc1ncnc2occ(-c3ccc(NC(=O)Nc4cccc(C(F)(F)F)c4)cc3)c12 | 32.2 | 7.17 | 45.7 | 1.4 | 1.43 | 7.07 | 13.3 | 5.78 | 13.5 | 0.71 | -2.58 | 2.03 | 2.34 | 17.1 | 57.9 | 13.1 | 42.8
8 | CCn1c(-c2nonc2N)nc2cncc(C(=O)N3CCNCC3)c21 | 2.14 | 2.93 | 3.85 | 2.85 | 4.99 | 9.15 | 11.5 | 6.08 | 5.58 | 4.15 | -2.31 | 2.74 | 3.54 | 1.69 | 0.35 | 3.72 | 7.17
9 | Nc1nc(-c2ccc3c(c2)C(=Cc2cc(Br)c(O)c(Br)c2)C(=O)N3)cs1 | 2.67 | -4.7 | 6.08 | 0.01 | -1.62 | 4.51 | 13.7 | 3.07 | 14.7 | 2.35 | 26.7 | 3.08 | -0.15 | 0.74 | 14.2 | 10.3 | 43.5
10 | CS(=O)(=O)CCNCc1nc(-c2ccc3ncnc(Nc4ccc(F)c(Cl)c4)c3c2)cs1 | 3.05 | -0.53 | 9.54 | -0.36 | -0.71 | 1.66 | 3.47 | 1.41 | 3.88 | -0.76 | -0.82 | 0.41 | 1.35 | 2.13 | 5.82 | 1.31 | 2.37
11 | CC1=C(C(=O)Nc2ccc3[nH]ncc3c2)C(c2ccc(F)cc2)NC(=O)N1 (stereo not given) | 2.1 | 2.93 | 3.94 | 2.76 | 1.91 | 3.64 | 5.71 | 2.81 | 6.38 | 1.97 | -2.67 | 2.07 | 0.77 | 2.24 | 5.08 | 3.81 | 14.8
12 | CNC(=O)c1cncc(/C=C/c2c(Cl)cccc2Cl)c1 | 4.06 | 3.3 | 17.2 | 0.11 | 1.58 | 6.39 | 10.5 | 3.03 | 4.23 | 5.08 | 0.92 | 1.25 | 2.37 | 0.98 | 7.19 | 5.24 | 14.7
13 | Nc1nc(-c2ccccn2)c(-c2ccc3ncccc3n2)s1 | 2.67 | -0.44 | 0.23 | 0.82 | 0.6 | 3.55 | 7.22 | 3.63 | 5.74 | 2.42 | 2.42 | -3.29 | 1.27 | 2.15 | 4.38 | 1.86 | 5.88
14 | Cc1nnc(-c2ccc(C)c(-c3ccc(C(=O)Nc4cccc(C#N)c4)cc3)c2)o1 | 1.98 | 1.42 | 5.81 | 2.77 | 3.12 | 3.86 | 3.97 | 3.34 | 3.85 | -4.37 | -9.42 | 4.13 | 0.84 | 0.06 | 0.83 | 2.49 | 7.62
15 | CCCN1CCC(Oc2cc(Nc3nc(Nc4cccc(F)c4C(N)=O)c4cc[nH]c4n3)c(OC)cc2Cl)CC1 | 1.14 | 1.16 | 1.57 | -1.5 | 0.24 | 2.31 | 24.1 | 1.35 | 23.7 | -1.14 | 5.41 | -2.83 | 2.25 | 11.5 | 19.6 | 12.8 | 55.9
